# Shown are actives, neighbours in structure and some others; about 2.9% of the full set was active somewhere.
# MEKK2 WT-MEK5 – raises or lowers MEK5 binding to wildtype human MEKK2 PB1 domain; Q9Y2U5; bead flow cytometry, Alexa488-MEK5 binding to MEKK2 WT; actives lie on both sides; binding response (% of control), % at 10 µM; 290,000 tested, 1.1% active; in the data active means binding response below about 67% or above about 130%
# CRFR2-BP antag – blocks CRF-induced signaling of the CRF-BP/CRF-R2 complex; HEK293 CRF-R2/CRF-BP, CRF-induced calcium fluorescence; 350,000 tested, 0.59% active; inhibition, % at 11.8 µM;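 active means inhibition of the ligand-induced calcium signal above about 50% at the single tested concentration, limit read from the data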
# ABCB6 inh 2 – inhibitors of human ABC transporter ABCB6; Q9NP58; K562-ABCB6 porphyrin accumulation, flow cytometry, 1 h; active compounds read low; fluorescence ratio to DMSO, % at 10 µM; 360,000 tested, 0.19% active; AID 602162;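 active means fluorescence ratio to DMSO below 75%, the collection mean minus 3 SD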;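 further: signal is porphyrin accumulated inside mitochondria; 100% equals median channel fluorescence of DMSO control wells; lower ratio means ABCB6 inhibition with less porphyrin fluorescence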
# Target sequence (Q9NP58 whole entry, looked up): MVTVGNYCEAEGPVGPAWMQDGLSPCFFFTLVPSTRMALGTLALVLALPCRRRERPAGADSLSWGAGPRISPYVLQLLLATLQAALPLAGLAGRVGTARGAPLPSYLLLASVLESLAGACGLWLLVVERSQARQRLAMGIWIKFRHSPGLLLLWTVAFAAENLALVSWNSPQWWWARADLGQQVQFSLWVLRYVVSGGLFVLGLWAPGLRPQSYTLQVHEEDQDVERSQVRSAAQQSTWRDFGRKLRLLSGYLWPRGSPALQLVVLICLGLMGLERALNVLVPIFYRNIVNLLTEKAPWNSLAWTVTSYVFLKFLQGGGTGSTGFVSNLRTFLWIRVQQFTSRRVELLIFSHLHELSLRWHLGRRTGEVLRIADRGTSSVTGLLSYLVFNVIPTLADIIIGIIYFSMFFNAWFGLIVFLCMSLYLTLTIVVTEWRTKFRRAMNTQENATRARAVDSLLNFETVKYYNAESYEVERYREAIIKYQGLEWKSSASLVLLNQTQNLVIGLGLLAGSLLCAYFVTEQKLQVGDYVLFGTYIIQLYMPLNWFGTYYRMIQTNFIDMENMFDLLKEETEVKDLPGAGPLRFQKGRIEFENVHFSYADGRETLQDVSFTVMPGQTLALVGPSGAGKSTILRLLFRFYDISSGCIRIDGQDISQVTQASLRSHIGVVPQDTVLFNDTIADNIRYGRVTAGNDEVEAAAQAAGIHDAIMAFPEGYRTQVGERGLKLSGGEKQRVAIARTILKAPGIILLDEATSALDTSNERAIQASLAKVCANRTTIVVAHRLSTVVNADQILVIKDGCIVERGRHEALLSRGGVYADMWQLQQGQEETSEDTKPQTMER
# MEKK3 PB1 HTS – MEKK3-MEK5 PB1 interaction, increase or decrease | AID 1529 | binding response (% of control), % at 10 µM | Q99759 | 290,000 tested, 1.4% active | bead-based flow cytometry, Alexa488-MEK5 binding to MEKK3; actives lie on both sides; 0 = blocked by unlabeled MEK5, 100 = vehicle;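 active means binding response more than 3 SD above or below the average of its plate-row segment, actives on both sides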;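 further: Alexa488 bead fluorescence after subtracting the streptavidin-only scavenger bead signal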
# CRFBP-R2 agonist – CRF-BP/CRF-R2 complex agonism; AID 588473; HEK293 CRF-R2/CRF-BP, calcium dye fluorescence (FLIPR); percent of saturating CRF peptide response; 350,000 tested, 0.46% active; activation, % at 13.2 µM;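 active means activation of at least 50%, plus an integration ratio under a set limit after plate pattern correction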;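 further: plate controls were neutral control wells without compound for no effect and CRF at EC100 for full effect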
# MEKK2mut PB1 HTS – signal of MEK5 binding to mutant human MEKK2 PB1 domain | bead flow cytometry, Alexa488-MEK5 binding to MEKK2 mutant | 290,000 tested, 0.35% active | percent response, % at 10 µM; in the data active means percent response above about 24%, passing the limit was not always enough
# The depositor's hits bear a star; i = inactive; x = no result given; [ ] = dose if it differs, or a comment.
SMILES,MEKK2 WT-MEK5,CRFR2-BP antag,ABCB6 inh 2,MEKK3 PB1 HTS,CRFBP-R2 agonist,MEKK2mut PB1 HTS
Cc1c(C(=O)O)sc(S(=O)(=O)N2CCN(C(=O)Cc3ccc(F)cc3)CC2)c1C(=O)O,x,52*,97,x,-1,x
C(=Cc1c[nH]c2ccccc12)c1ccc2ccccc2n1,x,-55,325,x,25,x
CN(C)CC1CCC/C(=C/c2ccc(Cl)cc2)C1=O (stereo not drawn),x,-8,91,x,2,x
CC(C(=O)O)n1ncc2ccccc2c1=O (stereo not drawn),97,15,97,97,-5,-1
Cc1ccc(/C=N/Nc2ccnc3cc(Cl)ccc23)c(C)c1,167*,-9,99,101,1,30
CN(C)c1ccc(-c2ccnc3c2CC(C)(C(=O)Nc2ccc(Cl)cc2)O3)cc1 (stereo not drawn),x,x,94,x,x,x
COc1ccc(C(=O)Nc2cc(C(C)=O)c(/C=C/N(C)C)oc2=O)cc1,x,-178,103,x,155*,x
O=C1c2ccccc2-c2onc3c(N4CCN(CCO)CC4)cc(N4CCN(C(=O)c5ccco5)CC4)c1c23,85,13,105,81*[inhibitor],-1,3
CC(=O)Nc1ccc(N(C(=O)c2ccco2)C(C(=O)NC2CCCC2)c2ccncc2)cc1 (stereo not drawn),104,3,101,103,-1,7
Cc1ccc2oc(=O)c(/C=C(\O)c3cccs3)nc2c1,95,-80,107,92,120*,0
CCOC(=O)C1=C(COC(=O)CCc2ccccc2)NC(=O)NC1C (stereo not drawn),x,4,101,x,1,x
N#CC1=C(N)OC2=C(CC/C2=C\c2ccccc2)C1c1ccccc1 (stereo not drawn),x,-349,289,x,300*,x
COc1cccc2c1C1COC3C4CC(C(=O)O)C(C(C2)N13)N4C (stereo not drawn),x,29,97,x,-1,x
Cc1cc(OCC(=O)OCC(=O)NCc2cccs2)ccc1Cl,x,5,96,x,-5,x
Cc1ccc(OCC(=O)N2CCN(c3nnc(-c4ccc(C)cc4)c4ccccc34)CC2)cc1,73,68*,94,76,-1,-19
NC(=O)c1cc2ccc(O)cc2oc1=NCc1ccccc1,98,-351,95,98,319*,3
CCC(=O)c1c[nH]c(C(=O)N2CCOCC2)c1,107,-10,106,102,3,6
O=C(NC(Nc1ncc(S(=O)(=O)c2ccc([N+](=O)[O-])cc2)s1)(C(F)(F)F)C(F)(F)F)c1ccc(Cl)cc1,x,62*,91,x,34,x
CC1(C2CC2)NC(=O)N(CC(=O)N2CCN(S(=O)(=O)c3ccc(F)c(F)c3)CC2)C1=O (stereo not drawn),x,11,97,x,1,x
CCN(C[C@H]1N[C@@](Cc2ccccc2)(C(=O)OC)[C@H]2C(=O)N(C)C(=O)[C@@H]12)S(=O)(=O)c1ccc(C(C)(C)C)cc1,x,1,94,x,1,x
Cc1ccc(NC(=O)c2ccccc2NS(=O)(=O)c2ccc(F)cc2)cc1S(=O)(=O)N1CCCCC1,100,98*,105,102,46,1
COC(=O)c1ccccc1NC(=O)C/C(C)=N/NC(=O)Cc1ccc(Cl)cc1,12*[inhibitor],x,94,6.0*[inhibitor],x,-11
CCn1cc(/C=C/c2cc[n+](C)cc2)c2ccccc21,107,-24,i,99,56*,-4
CN(C(=O)c1ccc(NC(=O)Cc2ccc([N+](=O)[O-])cc2)cc1)C1CCCC1,x,-6,94,x,11,x
COc1ccccc1N1C(=O)C(Cl)=C(Nc2ccccc2O)C1=O,79,-124,129,92,84*,-12
SMILES,MEKK2 WT-MEK5,CRFR2-BP antag,ABCB6 inh 2,MEKK3 PB1 HTS,CRFBP-R2 agonist,MEKK2mut PB1 HTS
CC1CC(C)CN(S(=O)(=O)N2CCCC(C(=O)NCCc3ccccc3)C2)C1 (stereo not drawn),103,-3,93,100,-1,3
CC1(C)C(=O)C2(CCCCC2)C(=O)OC1c1ccc(O)cc1 (stereo not drawn),93,-12,103,93,-1,-8
O=C(COC(=O)c1cc(Cl)cc(Cl)c1)NCc1ccco1,x,3,97,x,0,x
COCc1cc(Sc2ccc(Br)cc2)nc(-c2ccccc2)n1,106,-8,93,104,3,6
CCOC(=O)N1CCN(C(=O)C2CCN(C(=O)c3ccccc3C)CC2)CC1,x,-13,96,x,5,x
Oc1sc(C=Nc2ccccc2)c2ccccc12,95,-228,102,106,123*,0
CCN1CCc2c(sc(NC(=O)Nc3ccc(Cl)c(Cl)c3)c2C(N)=O)C1,127,-276,944,111,239*,2
CCOC(=O)N/N=C/c1c(C)nn(-c2ccccc2Cl)c1Cl,100,-24,88,99,-3,10
CCN(CC)S(=O)(=O)c1cccc(NC(=O)C2CC(=O)N(c3ccc4c(c3)OCCO4)C2)c1 (stereo not drawn),x,20,96,x,-2,x
O=C(CCc1ccccc1)Nc1ccnn1C1CCN(C/C=C/c2ccccc2)CC1,126,5,98,108,-1,27*
CCCN(CCC)c1ccc(/C=C/c2ccc3cc(OCC)ccc3n2)cc1,x,-23,330,86,34,51*
O=C1NC(=S)S/C1=C\c1cccc([N+](=O)[O-])c1,x,55*,89,x,35,x
O=C(NCC1CC1)C1Cc2c(-c3ccccc3Oc3ccccc3)ccnc2O1 (stereo not drawn),x,x,97,x,x,x
O=[N+]([O-])c1cc([N+](=O)[O-])c2oc(-c3ccccc3)c(Br)c2c1O,100,57*,96,106,4,1
Cc1cc2oc(=O)cc(CN3CCCCC3)c2cc1C,97,12,96,96,-6,0
CCCOc1ccc(C(=O)NNC(=S)NC(C)=O)cc1,95,-6,97,93,-1,-7
CC(NS(=O)(=O)c1ccc2c(c1)CC(=O)N2C)c1ccccc1 (stereo not drawn),92,-5,88,98,-2,-6
CCC(C)[C@H](NC(=O)[C@@H]1Cc2ccccc2CN1C(=O)OC(C)(C)C)C(=O)NCC1CCC(C(=O)O)CC1 (stereo partly drawn),105,81*,99,104,-3,-1
CCCCn1c(N)c(N(CC(C)C)C(=O)c2c(CC)noc2C)c(=O)[nH]c1=O,x,-12,101,x,-1,x
CCOC(=O)c1ccc(NC(=O)CCCN2C(=O)NC3(CCCC3)C2=O)cc1,x,5,93,x,-1,x
CC(C)CCN1C(=O)c2cccc3c(N)ccc(c23)C1=O,x,-101,137,x,166*,x
CCC(C)NC(=O)CSc1nc2ccccc2c(=O)n1CCCC(=O)NCC1CCCO1 (stereo not drawn),99,51*,102,97,-4,-1
CC1CCCCC1NC(=O)CCCCCn1c(=S)[nH]c2ccsc2c1=O (stereo not drawn),103,93*,98,104,-1,11
